Compound activity as filed in PubChem.
HCV inhibitor – blocks hepatitis C virus; actives 3.4% (n = 340,000); Huh7.5.1 HCVcc-Cre infection, luciferase reporter, 44 h; Potency, µM (highest dose often 41.8 µM), for the others: top-dose activity change, negative = inhibition, hits mostly inhibitors; further: potency means the concentration at half of the fitted maximal effect; on the % scale 0 is the no-effect control and ±100 the full control effect
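Cells (1,000/well) were plated 4 h before compound, then infected with HCVcc-Cre virus (~0.5 moi). After 44 h further culture, infection was read as luciferase luminescence following a 15 min substrate incubation at room temperature.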
Pf growth 96h – inhibits malaria parasite growth, 96 h; P. falciparum luciferase reporter growth, 96 h; Potency, µM (top dose mostly 28.7 µM), for the others: at the top dose activity change, negative = inhibition, hits mostly inhibitors; actives 6.9% (n = 320,000); further: potency means the concentration at half of the fitted maximal effect; on the % scale 0 is the no-effect control and ±100 the full control effect
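Two parasite generations (96 h, 37 C, 5% CO2) of compound exposure in infected erythrocytes (0.05% parasitemia, 2% hematocrit). Luciferase-reporter P. falciparum; decreased luminescence indicates inhibited growth, aimed at apicoplast-acting delayed death.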
Pf growth 48h – P. falciparum growth inhibition at 48 hours (one generation) | actives 5.9% (n = 310,000) | Potency, µM (doses to about 28.7 µM), for inactives: at the highest dose activity change, negative = inhibition, most hits filed as inhibitors | P. falciparum luciferase growth in erythrocytes, 48 h; further: potency means the concentration at half of the fitted maximal effect; on the % scale 0 is the no-effect control and ±100 the full control effect
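Here the parasites carry a stable luciferase gene and grow inside erythrocytes in Albumax-based RPMI medium with compound for one erythrocytic cycle. Activity is scored as loss of luminescent signal.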
CHX counter – affects cycloheximide protein synthesis inhibition readout, counter-screen. actives 12% (n = 300,000). cell reporter, cycloheximide protein synthesis inhibition counterscreen. max response, %; in the data active means max response mostly above about 13%, no sharp cut-off; inactive means mostly below about 14%; further: read at 38.3 µM for the half of the compounds with a filed dose; 0% is about no effect
Shiga toxin inh – inhibitors of Shiga toxin in Vero cells; inhibition, % at 38.7 µM; actives 9.2% (n = 290,000); Vero cells, Shiga toxin protein synthesis inhibition reporter; in the data active means inhibition mostly above about 28%, no sharp cut-off; inactive means mostly below about 43%; further: 0% is about no effect
HCMV inh – blocks human cytomegalovirus replication; HFF cells, HCMV-luciferase reporter, 72 h; stronger effect = lower value; activity change, negative = inhibition, % at 57.5 µM; actives 4.5% (n = 410,000); in the data active means activity change below about -60%; inconclusive means no clear call, values can overlap the other calls; inactive means above about -39%; further: on the % scale 0 is the no-effect control and ±100 the full control effect
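Human foreskin fibroblasts infected with luciferase-reporter HCMV at MOI 1 PFU/cell, compounds at two doses. Luciferase measured 72 h post infection; normalized to buffer-only basal and Salinomycin (10uM) controls.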
An asterisk follows results filed as active; ? = inconclusive; . = no result shown; [ ] = dose if it differs, or a comment. Only some compounds are listed: those with a hit (about 21% of all), similar ones and a draw of the others. Unless noted, the call rests on the fitted dose curve; in most records, active means well fitted inhibition curve with a large enough effect; inconclusive means small, poorly fitted or top-dose-only effect, or another doubt; inactive means no such curve, though single readings can be large or run the other way.

SMILES	HCV inhibitor	Pf growth 96h	Pf growth 48h	CHX counter	Shiga toxin inh	HCMV inh
O=C(NCCCN1CCOCC1)c1ccc2c(c1)N(Cc1c(F)cccc1Cl)C(=O)c1ccccc1S2	?	?	?	-9	-5	0
Nc1ncnc2c1ncn2CCN1CCCCC1	3%	-6%	15%	-1	-2	-1
COc1ccccc1N1CCN(C(=O)CNC(=O)c2ccc(Cl)cc2Cl)CC1	?	5%	-13%	2	-6	?
O=C(CCSCc1ccc(Cl)cc1)NC1CCCC1	8%	?	?	-2	-9	-102*
COCCn1c(=O)[nH]c2cc(C(=O)N3CCN(c4ccc(OC)cc4)CC3)ccc2c1=O	?	47%	-2%	-2	-7	4
CCOc1ccc(CNC(=O)C2Cc3cc(S(=O)(=O)N4CCCCCC4)ccc3N2C(C)=O)cc1 (stereo unspecified)	.	.	.	.	.	8
Cc1nc2ccccn2c1-c1csc(Nc2cccc(O)c2)n1	0.89µM*	0%	0%	2	32	?
O=C(N/N=C/c1ccc(-n2ccnc2)cc1)c1cccs1	-5%	47%	44%	45*	85*	4
CCn1ccnc1CNC(=O)CC1C(=O)NCCN1Cc1ccc(OC)cc1OC (stereo unspecified)	8%	-19%	16%	0	-11	-28
O=C(CNc1ccccc1)NN=C1CCCC1	28%	9%	-6%	-1	4	5
CC(C)(C)C(=O)NC1(C(F)(F)F)NC(=O)N(c2ccccc2F)C1=O (stereo unspecified)	0%	25%	3%	0	-7	20
COC(=O)[C@]1(C#N)[C@H](CC(C)C)C(=O)N(Cc2ccc(Cl)cc2)[C@@H]1c1ccc(OC)cc1	.	.	.	.	.	10
Cc1ccc(CN2CCC(c3cc(-c4ccc(Cl)cc4)n[nH]3)CC2)cc1	13µM*	?	?	0	-7	-99*
CC1Cc2cc(S(=O)(=O)N3CCC(C(=O)N(C)Cc4ccco4)CC3)ccc2N1C(=O)C1CCC1 (stereo unspecified)	5%	?	12µM*	-2	-3	-30
CC(=O)N/C(=C\c1ccccc1)C(=O)OCC(=O)Nc1cc(S(=O)(=O)N(C)C)ccc1C	13%	?	?	.	.	-38
CNc1nc(NCc2ccccc2)c2ccccc2n1	11µM*	?	1.2µM*	2	-8	28
CC(=O)c1cccc(-c2ccnc3c2CC(C(=O)NCc2ccccc2)O3)c1 (stereo unspecified)	.	.	.	.	.	-86*
CC(C)CN(C(=O)c1ccc([N+](=O)[O-])s1)c1c(N)n(Cc2ccccc2)c(=O)[nH]c1=O	-11%	?	8%	.	.	-27
COc1ccc(NC(=O)/C(C#N)=C/c2ncc([N+](=O)[O-])n2C)c(OC)c1	16%	-8%	29%	-1	-9	34
Cc1ccc(CNC(=O)c2ccc(N3CCC4(CC3)CC(c3ccccc3)=NO4)c(NC(=O)c3ccco3)c2)cc1	?	1µM*	?	-2	-10	17
Cc1cccc(C)c1NC(=S)NC(=O)CCc1ccccc1	-2%	?	?	-2	1	66
O=C(NC(=S)NC1CCCCCC1)c1cncc(Br)c1	1%	26%	60%	40*	85*	56
COc1ccc(C(CC(=O)Nc2ccc(C)cn2)N2Cc3ccccc3C2=O)cc1OC (stereo unspecified)	.	.	.	.	.	11
COc1cc(-c2noc(C)c2/C=C/c2ccc(OC(C)=O)cc2)cc(OC)c1OC	?	?	-30%	-2	-3	-65*
CC(OC(=O)Cn1cc(C(F)(F)F)ccc1=O)C(=O)N(C)c1ccccc1 (stereo unspecified)	27%	.	.	.	.	-17
SMILES	HCV inhibitor	Pf growth 96h	Pf growth 48h	CHX counter	Shiga toxin inh	HCMV inh
Cc1ccc(C(=O)N2CCC3(CC2)Oc2ccc(Cl)cc2C(=O)C32CC(c3cccnc3)=NO2)s1 (stereo unspecified)	36%	13µM*	?	-4	-3	22
Cc1c(C(=O)Nc2nonc2-c2ccc(F)cc2)oc2ccc(F)cc12	?	-29%	?	15	3	-24
OC(CN1CCN(c2ccccn2)CC1)Cn1c2ccc(Cl)cc2c2cc(Cl)ccc21 (stereo unspecified)	-5%	.	1.7µM*	2	32	5
Cc1n[nH]c(C)c1CCOc1ccc(C(C)C)cc1	?	13%	-1%	32	49*	-18
O=C(/C=C/c1ccc(F)cc1)c1cc(Br)ccc1O	-5%	-1%	13%	15*	77*	-24
CNc1nc(N)nc(OC(C(F)(F)F)C(F)(F)F)n1	15%	49%	3%	-6	37	30
COc1ccc(S(=O)(=O)N(C)c2ccc(C(=O)NCCC(C)C)cc2)cc1	-11%	.	-13%	-1	-2	39
CCOc1ccc(NC(=O)CN2CCN(CC(=O)Nc3ccccc3OCC)CC2)cc1	.	.	.	.	.	0
COc1cc(NC(=O)c2cc3c(C)nc4ccccc4c3o2)cc(OC)c1OC	?	0%	.	-7	-8	-24
C(#Cc1ccc(C#CCN2CCOCC2)cc1)CN1CCOCC1	-4%	-1%	26%	-2	-8	-16
CCN1C(=O)[C@H]2[C@@H](c3ccc(C)cc3)N[C@]3(CCCN(CCC(C)C)C3=O)[C@H]2C1=O	.	.	.	.	.	14
O=C1C=CN(S(=O)(=O)c2ccc(Cl)cc2)C(c2cccs2)C1 (stereo unspecified)	.	.	.	.	.	25
O=C(CC(=O)c1ccccc1)Nc1ccccc1C(F)(F)F	-2%	12µM*	21%	32*	30	1
CC(=O)c1ccc(S(=O)(=O)N(C)CCCC(=O)N(C)Cc2c(F)cccc2Cl)cc1	1%	12µM*	?	-7	-3	?
CCCCn1c(-c2cccnc2)n[nH]c1=S	3%	2.6µM*	-1%	-4	-4	-22
CCS(=O)(=O)Nc1cccc(C2=NN(S(C)(=O)=O)C(c3cccs3)C2)c1 (stereo unspecified)	-11%	?	11%	-5	5	-24
COc1ccc(CCNc2nc(SCc3ccccc3Cl)nc3ccccc23)cc1OC	.	.	.	.	.	-10
CCOC(=O)c1[nH]c(C)c(C)c1C	15%	12µM*	19%	-3	20	17
CCCCN(CC)c1nc(N)c2c(N)nc(OCC)cc2c1C#N	?	13µM*	.	-3	-10	?
COC1C(C)OC(OC2CC(C)(O)Cc3cc4c(c(O)c32)C(=O)c2c(O)cc3c(c2C4=O)OC2OC3(C)C(O)C(N(C)C)C2O)C(OC)C1(C)OC (stereo unspecified)	4µM*	.	.	.	.	-98*
N#C/C(=C/Nc1ccccc1)c1ccsc1	?	77%	96%	27*	42*	-8
CCOc1ccc2nc3cc(N)ccc3c(N)c2c1	.	0.85µM*	0.76µM*	.	.	.
